DRD3 agonist = qHTS of D3 Dopamine Receptor Agonist: qHTS | D(3) dopamine receptor (Homo sapiens), P35462 | D3R DiscoveRx beta-arrestin cells, luminescence, 90 min | max activation, % | hit rate 0.58% among 410,000; in the data active = max activation above about 30%; also: 0% is about no effect
Target sequence (P35462 whole entry, looked up): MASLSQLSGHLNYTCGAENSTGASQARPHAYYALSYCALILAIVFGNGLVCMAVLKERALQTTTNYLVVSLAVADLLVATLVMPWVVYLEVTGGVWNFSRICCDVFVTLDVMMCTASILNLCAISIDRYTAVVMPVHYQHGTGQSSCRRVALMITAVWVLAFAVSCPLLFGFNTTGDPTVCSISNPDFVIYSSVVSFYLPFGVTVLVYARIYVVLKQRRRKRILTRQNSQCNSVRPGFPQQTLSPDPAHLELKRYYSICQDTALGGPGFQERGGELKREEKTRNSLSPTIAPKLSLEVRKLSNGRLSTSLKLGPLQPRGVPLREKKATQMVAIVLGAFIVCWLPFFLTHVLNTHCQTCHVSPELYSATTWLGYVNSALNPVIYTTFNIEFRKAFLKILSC
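Agonist mode: compounds and dopamine controls were applied to plated cells for 90 min at 37 degrees C after an overnight attachment at 1500 cells/well. Luminescent read-out followed 30 - 60 minutes at room temperature with DiscoveRx detection reagent.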
KB-3-1 cytotox = qHTS assay for MDR1-selective chemotherapeutics: Primary screen using the parental adenocarcinoma cell KB-3-1; KB-3-1 viability, CellTiter-Glo ATP luminescence, 72 h; hit rate 1.4% among 400,000; AID 1347075, 2019; Potency, µM (titrated, usually from 46.1 µM), actives largely listed as cytotoxic; also: potency is read from the fitted curve at half-maximal effect; % is scaled to controls: 0 for no effect and ±100 for the full control effect; nearly all actives have a fitted effect of over 60% in size
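Luminescent ATP read-out (CellTiter-Glo) measures survival of drug-naive KB-3-1 cells after 72 h compound exposure at 37 °C. Titration series was screened from lowest to highest concentration, with DMSO vehicle plates as background controls.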
SW480 rereplic = A quantitative high throughput screen for small molecules that induce DNA re-replication in SW480 colon adenocarcinoma cells. hit rate 1.8% among 340,000. SW480 DNA re-replication, Hoechst DNA content imaging, 48 h. Potency, µM (series often up to 46.1 µM), for inactives: at the top dose re-replication activation, usual class: activators; also: potency is read from the fitted curve at half-maximal effect; % of control where 0% means no effect; nearly all actives have a fitted effect of over 55% in size
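Compounds, transferred as 23 nL by pin tool, were incubated with cells for 48 hr; DNA content per nucleus was then quantified by Hoechst staining and fluorescence plate imaging.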
MCF10A rereplic = A quantitative high throughput screen for small molecules that induce DNA re-replication in MCF 10a normal breast cells; MCF 10A DNA re-replication, Hoechst nuclear intensity, 48 h; Potency, µM (highest dose often 46.1 µM), for inactives: top-dose activity, positive = re-replication, most hits filed as activators; hit rate 2.9% among 350,000; also: potency is read from the fitted curve at half-maximal effect; % of control where 0% means no effect; nearly all actives have a fitted effect of over 50% in size
KB-V1 MDR tox = qHTS assay for MDR1-selective chemotherapeutics: Primary screen using the drug-selected MDR subline cells KB-V1; KB-V1 MDR cells viability, CellTiter-Glo, 72 h; Potency, µM (series often up to 46.1 µM), usual class: cytotoxic; hit rate 3.4% among 400,000; AID 1347076, 2019; also: potency is read from the fitted curve at half-maximal effect; % is scaled to controls: 0 for no effect and ±100 for the full control effect; nearly all actives have a fitted effect of over 60% in size
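Cytotoxicity via CellTiter-Glo luminescence after 72 h compound exposure at 37 degrees C. Cells: drug-selected KB-V1 line, DMEM phenol-red free plus 10% FBS. Compounds tested at multiple concentrations; normalized data fitted to concentration-effect curves.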
D3 antag = qHTS of D3 Dopamine Receptor Antagonist: qHTS; D(3) dopamine receptor (Homo sapiens), P35462; D3R cells, DiscoveRx beta-arrestin luminescence, antagonist mode; hits give low values; max response, negative = inhibition, %; hit rate 2.5% among 360,000; AID 652054, 2013; in the data active = max response below about -50%; inconclusive = no clear call, values can overlap the other calls; also: % is scaled to controls: 0 for no effect and ±100 for the full control effect
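Cells plated overnight at 1500 cells/well, then exposed to library compounds with dopamine controls for 90 minutes at 37 degrees C. DiscoveRx reagent added for 30–60 minutes at room temperature; luminescence read, quantitative HTS format.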
* marks the source's active call; other numbers are inactive results; i = inactive; ? = inconclusive; · = no result shown; ! = not confirmed by another sample; [ ] = another dose, or the depositor's remark. Most compounds without a hit are left out; they make up all but 8.9% or so of the library. Unless noted, calls follow the shape of the dose curve; as a rule, active = well fitted curve in the direction sought with a large enough effect; inconclusive = small, poorly fitted or top-dose-only effect, or another doubt; inactive = no such curve, though single readings can be large; an effect the other way counts as inactive or inconclusive.

SMILES	DRD3 agonist	KB-3-1 cytotox	SW480 rereplic	MCF10A rereplic	KB-V1 MDR tox	D3 antag
O=C(c1cccnc1)N1CCN(Cc2cccc(F)c2)CC1	-2	i	?	?	i	-10
Cc1nc(NCCc2ccccc2)c2oc3ccccc3c2n1	15	?	2%	-180%[0.0737 µM]	23µM*	10
CC1=NOC(=O)/C1=C\c1ccc(-c2cccc(Cl)c2)o1	3	i	?	16µM*	?	-8
CCCCCCN1CCN(C2CN(Cc3ccc(F)cc3)S(=O)(=O)C2)CC1 (centres undefined)	-18	?	·	·	i	?
CCC(=O)Oc1ccc(C(=O)Nc2ccc3c(c2)C(=O)N(C2CCCCC2)C3=O)cc1	-2	?	?	23µM*	?	?
Cc1ccc(S(=O)(=O)C(CNC(=O)C(=O)NCc2ccccc2C)c2cccs2)cc1 (centres undefined)	4	i	·	·	i	·
Cc1cc(C)c(S(=O)(=O)/N=C2/C=C(Sc3ncn[nH]3)C(=O)c3ccccc32)cc1C	-9	?	2.6µM*	2.3µM*	?	-69*
CCOC(=O)N1CCN(CCC(=O)c2ccc(OC)cc2)CC1	1	i	?	15µM*	i	0
COc1ccc(NC(=O)CSc2c3c(nc4ccccc24)CCCC3)c(OC)c1	-17	i	?	21µM*	i	?
CCN(CC)S(=O)(=O)c1cccc(C(=O)NCC(c2ccccc2)N(C)C)c1 (centres undefined)	-9	i	-3%	?	?	-21
CCOc1cc(C2CC(=O)Nc3c2c(=O)nc(SCc2cccc(Cl)c2)n3C)ccc1O (centres undefined)	2	i	·	·	?	·
O=C(COc1cc2oc(=O)c3c(c2cc1Cl)CCCC3)N1C[C@H]2C[C@@H](C1)c1cccc(=O)n1C2	-18	i	?	?	i	-58*
CCOC(=O)C(CN1CCCC1)c1ccccc1 (centres undefined)	-30	i	-9%	18%	?	-1
Cc1ccc(C)c(NC(=O)CCN2C(=O)c3ccccc3Sc3ncccc32)c1	-27	·	·	·	·	·
CCC1=C[C@@H]2CN(C1)Cc1c([nH]c3ccccc13)[C@@](C(=O)OC)(c1cc3c(cc1OC)N(C)[C@@H]1[C@@](O)(C(=O)OC)[C@H](OC(C)=O)[C@]4(CC)C=CCN5CC[C@]31[C@@H]54)C2	·	·	1.2µM*	67%	·	·
C/C=C(/C(=C/C)c1ccc(O)cc1)c1ccc(O)cc1	20	i	?	4.6µM*!	?	5
CCCc1cc(C(=O)N2CCCC(C(=O)c3cccc4ccccc34)C2)n(C)n1 (centres undefined)	11	i	-6%	5%	?	18
O=C(c1ccc(-c2ccccc2)cc1)C1CCCN(Cc2ccncc2)C1 (centres undefined)	-9	i	17%	?	i	-8
CN1CCc2c(sc(NC(=O)c3ccco3)c2C(N)=O)C1	-14	i	-5%	-1%	i	?
CC1(Oc2cccc(F)c2)CCN(Cc2ccc3ccccc3c2)C1 (centres undefined)	-11	i	·	·	i	-117*
COC(=O)[C@]12CCCCC=C1N(Cc1ccc3c(c1)OCO3)C(=O)[C@H](CC(=O)NCc1ccc(C)o1)C2	-5	i	·	·	i	-3
O=S(=O)(NCCc1ccccc1)c1cccc2nsnc12	-4	i	?	5.2µM*	?	11
CC(C)COc1cccc(C(=O)Nc2cc(S(=O)(=O)N3CCOCC3)ccc2N2CCCC2)c1	-3	i	12%	18%	18µM*	0
CCc1ccc(/C([O-])=C(/C(=S)NCCN2CCOCC2)[n+]2ccccc2)cc1	1	i	-4%	6.5µM*	i	-11
CC1CC(C)CN(S(=O)(=O)c2ccc3c(c2)CC(C)N3C(=O)C2CCC2)C1 (centres undefined)	0	i	-27%	6%	i	-6
SMILES	DRD3 agonist	KB-3-1 cytotox	SW480 rereplic	MCF10A rereplic	KB-V1 MDR tox	D3 antag
O=c1c2ccccc2[nH]c(=S)n1CCCN1CCN(c2ccccc2F)CC1	9	i	?	?	i	-99*
COc1ccc(-c2c(-c3ccccc3OC)oc3ccccc23)cn1	-4	i	-4%	16µM*	i	5
CC1CCN(S(=O)(=O)c2ccc3c(c2)CCN3C(=O)Nc2ccc(Br)cc2F)CC1	-14	·	·	·	·	·
COC(=O)c1cc(NC(=O)C(C)c2ccc(CC(C)C)cc2)ccc1O (centres undefined)	-16	i	?	15µM*	i	-26
CCC(CC)C(=O)Nc1cc(-c2cccc(C)c2)nn1-c1ccccc1	1	i	·	·	i	·
O=C(c1cccc(C(F)(F)F)c1)N1CCC(O)(CS(=O)(=O)Cc2ccc(Cl)cc2)CC1	-8	i	0%	8%	12µM*	-8
O=C(NCc1ccc(F)cc1)c1cccc(S(=O)(=O)N2CCOCC2)c1	3	i	6%	4%	i	13
CCOC(=O)N1CCN(Cc2nc(N)nc(Nc3ccc(Oc4ccccc4)cc3)n2)CC1	-9	i	0%	?	13µM*	7
CSCCC(C(=O)Nc1c(C)cccc1C)n1c(-c2cc(C)cs2)nc2ccccc21 (centres undefined)	-21	i	·	·	i	-66*
Nc1ccc(C(=O)OCC(=O)N2CCc3ccccc3C2)cc1[N+](=O)[O-]	4	i	?	?	i	-14
CCOc1ccc(/C=N/NC(=O)c2cc(-c3ccco3)nc3ccccc23)cc1	-8	i	?	4.1µM*	i	7

High-throughput results deposited in PubChem by National Center for Advancing Translational Sciences (NCATS).
